# In all, about 68,000 sequences were measured (“fluorescence intensity (a.u.)”: median about 9,100, highest 2% from about 16,000 on). Many of the other results were omitted from the sample, so the highest values are more common in it than they were.
# Target: OsWRKY34 (Oryza sativa, UniProt Q0JBA9 1-250)
# Test: protein-binding microarray (RPBM); PBS, 2% BSA, 51.3 ng/ul salmon testes DNA, 50 uM zinc acetate, 200 nM TF, 25 C, 1 h; high values mean tight binding
# Conditions: protein: recombinant; tags: N-terminal polyhistidine and DsRed monomer fusion (pET32a); label: CyDye5-dUTP incorporated in the synthesized complementary strand; 3' TTTTT single-stranded linker to array surface; dsDNA, one strand shown
# In short: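 For the binding signal, per-feature fluorescence intensity was read in arbitrary units on an Axon 4000B scanner. Before scanning, a 2% BSA-blocked custom Agilent array made double-stranded with Cy5-dUTP was washed after 1 h at 25 °C with 200 nM protein and 50 µM zinc acetate. The proteins were Ni–NTA-purified transcription factors with N-terminal polyhistidine and DsRed fusions, expressed in E. coli BL21-CodonPlus.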
# Chain of OsWRKY34 (Q0JBA9 entry or part of it): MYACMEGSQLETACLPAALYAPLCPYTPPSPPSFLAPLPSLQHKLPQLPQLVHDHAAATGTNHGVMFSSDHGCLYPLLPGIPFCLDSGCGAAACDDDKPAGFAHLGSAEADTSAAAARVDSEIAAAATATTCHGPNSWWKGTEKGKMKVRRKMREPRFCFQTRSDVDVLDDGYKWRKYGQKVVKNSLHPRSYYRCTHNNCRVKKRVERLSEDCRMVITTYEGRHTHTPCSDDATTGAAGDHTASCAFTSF
row,Sequence,binding signal
1,ATTTTTTCCTCTAATTAAGTCATATCACATCAATTGTTTTCGGAGTCACCTAGTGCAG,10200 fluorescence intensity (a.u.)
2,TTAAAAAACATTGTACCACAAGTAGCAACAAATTAATGCTCGGAGTCACCTAGTGCAG,26900 fluorescence intensity (a.u.)
3,GGGTATATACCGTGACCCTGATCGCCACACCGACCGGATACGGAGTCACCTAGTGCAG,13600 fluorescence intensity (a.u.)
4,GTTCTCGTCGTTCGTGTTCTTCTGCTTCGGTTTCGTGGTGCGGAGTCACCTAGTGCAG,11900 fluorescence intensity (a.u.)
5,AACTTGGTGGGTTTGGTTTTGCTCTTTCTGTTGACCAAGCCGGAGTCACCTAGTGCAG,12000 fluorescence intensity (a.u.)
6,AACAAGGGAGGGAGGGGCGGCGATCTCCATCTGGCGAGCACGGAGTCACCTAGTGCAG,10900 fluorescence intensity (a.u.)
7,AGTAGCATTTGTTGACTTGTTGTATTCTTCTAGCCTTTTTCGGAGTCACCTAGTGCAG,13800 fluorescence intensity (a.u.)
8,CACGCGATGAAATCATCTGCGCATCCTGTACTTTCAATTTCGGAGTCACCTAGTGCAG,8030 fluorescence intensity (a.u.)
9,ACGACCCCTCCAACACATTTCCCTCGCGTCTCGTTGCGATCGGAGTCACCTAGTGCAG,8480 fluorescence intensity (a.u.)
10,ACAGCTCTGCTCAACCTTGCCATCTCGATCAATCGATCCTCGGAGTCACCTAGTGCAG,11400 fluorescence intensity (a.u.)
11,GGTTTTGCGGTTGAGCGAAACGACCCAATGGGAATCAAGACGGAGTCACCTAGTGCAG,60000 fluorescence intensity (a.u.)
12,CCAGACAGCTTCAGTTTGCAACGTACCCAAGTAAGAAACACGGAGTCACCTAGTGCAG,9150 fluorescence intensity (a.u.)
13,GCCTTTTCTTGACTCGGTGGTGGGAGGGGAATTTTCGTGACGGAGTCACCTAGTGCAG,27000 fluorescence intensity (a.u.)
14,CATTAGACCCTGAGGTTTTTGACTAGGCAGCCCACTTGTCCGGAGTCACCTAGTGCAG,9040 fluorescence intensity (a.u.)
15,GGGGATTTTTTTTTCGGATCCAGAACGATCAGAGAGGGAGCGGAGTCACCTAGTGCAG,9300 fluorescence intensity (a.u.)
16,TAGATGATGCTGTTAACTTTTTCTCACATGTTTGACCATTCGGAGTCACCTAGTGCAG,12700 fluorescence intensity (a.u.)
17,GTGGTTGGTTGGTGCGGTTGCGGCGGGTGATCGAACGATGCGGAGTCACCTAGTGCAG,12100 fluorescence intensity (a.u.)
18,CAATGGCTTACGACGAGACGACTCACCTTTGAATTCCACGCGGAGTCACCTAGTGCAG,9460 fluorescence intensity (a.u.)
19,GATTCATCTTGCCCTCAAAGTTTCCTGCTTTGTTTGATCACGGAGTCACCTAGTGCAG,9520 fluorescence intensity (a.u.)
20,TTAAAAAAAGTTGGGTAATTGTGGGGTTTGTTTTTTCTCCCGGAGTCACCTAGTGCAG,9490 fluorescence intensity (a.u.)
21,GATGGCTACCTAGCTGACACGCAACGCCGGCCTCCGGATCCGGAGTCACCTAGTGCAG,10600 fluorescence intensity (a.u.)

row,Sequence,binding signal
1,CGCCGCCATTTCCGCCTCTTCTTCTCTTAAACAAAAAGCCCGGAGTCACCTAGTGCAG,10200 fluorescence intensity (a.u.)
2,GACATAAGTTTATTATCTATATCCATAGTACGTTTAATCCCGGAGTCACCTAGTGCAG,10100 fluorescence intensity (a.u.)
3,TCTCTTCCGGTCGGAAGCTTGCTTTCCTTTTCTTCTTCTTCGGAGTCACCTAGTGCAG,8360 fluorescence intensity (a.u.)
4,TTCCGGCCCGCGTTCTTTTTGAAGTCCAGTTTACGTCCTTCGGAGTCACCTAGTGCAG,10800 fluorescence intensity (a.u.)
5,GCGGCGGGGTTCCTATCCATGGTTTTTTCGGGCTTGTCCACGGAGTCACCTAGTGCAG,18900 fluorescence intensity (a.u.)
6,GAGTTAGCCATGGCCTGTCAATTACTGGAACTCTGTTGTACGGAGTCACCTAGTGCAG,8220 fluorescence intensity (a.u.)
7,CTTGTGGATTTCGTTCGAGTTCTTGTGGTTTTGGATCGGGCGGAGTCACCTAGTGCAG,9590 fluorescence intensity (a.u.)
8,CTCATCTCACCCGTCACTACTGCACTGCGCACCATTGCCGCGGAGTCACCTAGTGCAG,8540 fluorescence intensity (a.u.)
9,ATCTTCCCTTACAGTGACATCCTTTGTTCTTGCCGTCTCTCGGAGTCACCTAGTGCAG,17600 fluorescence intensity (a.u.)
10,TATCATTATGTCCGAACGGTATACCTTCTTGTATCATTTCCGGAGTCACCTAGTGCAG,11200 fluorescence intensity (a.u.)
11,CTACCTCCATATTTTAATGTATGACGCCGTTGACTTTTTGCGGAGTCACCTAGTGCAG,37500 fluorescence intensity (a.u.)
12,GCTAGCTGGATTGGTGGGTGGGCGCGTCAAGAAGGGGATGCGGAGTCACCTAGTGCAG,9830 fluorescence intensity (a.u.)
13,AAGTAAGATGCCACACACCATAGTCTGCTTCACTGTCAACCGGAGTCACCTAGTGCAG,9080 fluorescence intensity (a.u.)
14,ACTTCTACCTTTCGTTTTTCCACGCGCATATGCTTTTTGACGGAGTCACCTAGTGCAG,20300 fluorescence intensity (a.u.)
15,TCTCTTCTCTTTCTCTCCTCTCTTTTTGCCGCCGCTCGAGCGGAGTCACCTAGTGCAG,8900 fluorescence intensity (a.u.)
16,TTCTTTGTTGGATTGATGATCGCTTTTGTGTGGGAGAGGTCGGAGTCACCTAGTGCAG,9380 fluorescence intensity (a.u.)
17,GCGTTTTCGGCGGGGAACGCGGGGAGGCGGGTGGGGTTGACGGAGTCACCTAGTGCAG,21800 fluorescence intensity (a.u.)
18,GCGGTGATGACAGACGGGAGAGGGAGGGTTTTTTTTGTTACGGAGTCACCTAGTGCAG,18200 fluorescence intensity (a.u.)
19,GCAGTACACTGATACGATACAATCGTTGACTGTTTCAGGACGGAGTCACCTAGTGCAG,9230 fluorescence intensity (a.u.)
20,CGGCGGCGGCGACCGCGGGTAGGGTGGGTGGCGCGGGCCGCGGAGTCACCTAGTGCAG,9330 fluorescence intensity (a.u.)
21,TGGTTCGCTCGGTGGGTGGTGGTGGTTCTGTGAGCCCGCGCGGAGTCACCTAGTGCAG,18400 fluorescence intensity (a.u.)

row,Sequence,binding signal
1,TGGTTTTGGCAGCTGCTGTGTGCACTTGTGGGTTTTTTCTCGGAGTCACCTAGTGCAG,8960 fluorescence intensity (a.u.)
2,CCTTGACCGTTCCCAGAAAGGTTGACCGTTGTCCGTCACTCGGAGTCACCTAGTGCAG,9240 fluorescence intensity (a.u.)
3,ACAACTGACTTACCCTTTCTGACTTGCAGATCAATTTGTCCGGAGTCACCTAGTGCAG,9050 fluorescence intensity (a.u.)
4,ACCTTAATTAATTAATCTTGTTTTCTCATGGAGTTGTCATCGGAGTCACCTAGTGCAG,10400 fluorescence intensity (a.u.)
5,ACCGAAAGTTCAATTTGGTCCTTTACATTTTATTTTGTCCCGGAGTCACCTAGTGCAG,8240 fluorescence intensity (a.u.)
6,CCACCAGCGATTTGGCCCGATCTCATCCCACCAGCGATTTCGGAGTCACCTAGTGCAG,8430 fluorescence intensity (a.u.)
7,GTGCTAAAAAGTCAACGGTGTCAAATATTTAGAAATGAAGCGGAGTCACCTAGTGCAG,21200 fluorescence intensity (a.u.)
8,CTTCTCAAGTTCCAACCTTTGCGCTTTCTTATTATCAAAGCGGAGTCACCTAGTGCAG,8550 fluorescence intensity (a.u.)
9,GTGTGGTGCGAGCAGTGATATTTTCTGTGTTGGGTCTGGGCGGAGTCACCTAGTGCAG,8120 fluorescence intensity (a.u.)
10,CGCATATATATCTCTCTTTGCATCTGTACTCATCGAATCTCGGAGTCACCTAGTGCAG,8640 fluorescence intensity (a.u.)
11,AAGTGGGTGAGTCCAATAGGTGTGCACGTGAGGGGAGGGGCGGAGTCACCTAGTGCAG,10500 fluorescence intensity (a.u.)
12,GGTCATTCATGTATTTTTCTTGCGTTTTGCAATCCTCTGTCGGAGTCACCTAGTGCAG,11200 fluorescence intensity (a.u.)
13,TGTGCAGTTTTGCTGTTTATGACTAGTTTACCTGTTGTCTCGGAGTCACCTAGTGCAG,10800 fluorescence intensity (a.u.)
14,GTTGTCGGTGTGTGGGTGGTGATATATTTTTTTAACTGGTCGGAGTCACCTAGTGCAG,9020 fluorescence intensity (a.u.)
15,CCAAAAACCTCTACTCTTCCGCGTCTTGGAAAATTCTTCTCGGAGTCACCTAGTGCAG,9300 fluorescence intensity (a.u.)
16,CATCAGTTGGCGATTCCCGCTGTATCCTAGAATCTGCTGACGGAGTCACCTAGTGCAG,65000 fluorescence intensity (a.u.)
17,GGAGTTTGGTTGGTTGGTGGTGTTCTTGACGGGGCATGGACGGAGTCACCTAGTGCAG,31200 fluorescence intensity (a.u.)
18,AAAATTCCTAAAACTACTTGCTACTATTCTCTCTCCAACTCGGAGTCACCTAGTGCAG,8240 fluorescence intensity (a.u.)
19,ATTTGTTTGTTTTTTTAATAAATGATGTTGTTGACTTTTACGGAGTCACCTAGTGCAG,9030 fluorescence intensity (a.u.)
20,CGTTCGCGTTTCGGTTTGACCGCGCGTCTCGCCTAGATTTCGGAGTCACCTAGTGCAG,8650 fluorescence intensity (a.u.)
21,ATGGTGGGTCTTTTGCTTCTATCTTCTTCTATGCATGAAACGGAGTCACCTAGTGCAG,10400 fluorescence intensity (a.u.)

row,Sequence,binding signal
1,CTTTGGTCAAAGTCAAATTGTTTTAAGTTTGACCAAGTTTCGGAGTCACCTAGTGCAG,19600 fluorescence intensity (a.u.)
2,CATTCTTGTCTGTAGCTTATTTGTTCGTGTTCATTAGTTTCGGAGTCACCTAGTGCAG,13500 fluorescence intensity (a.u.)
3,ATTCTCAAATACCACTCGGGCCCACATGTCAGCCTTACTCCGGAGTCACCTAGTGCAG,8200 fluorescence intensity (a.u.)
4,TGCGGCCCACCTTTGCTTCTTCGTTGACTTTCTTGCCGTCCGGAGTCACCTAGTGCAG,26900 fluorescence intensity (a.u.)
5,TGTAGTAATTGGGTATCTTCATCATTTGTCCTAAAAAAGTCGGAGTCACCTAGTGCAG,8080 fluorescence intensity (a.u.)
6,AGTTTGTGTGTGTAGGAAAGTTTTGATGTGATGAAAAAGTCGGAGTCACCTAGTGCAG,8680 fluorescence intensity (a.u.)
7,ACGGGGATGACTCCGATGACTCTCCTGGCCTCGCCGCCTCCGGAGTCACCTAGTGCAG,8120 fluorescence intensity (a.u.)
8,ATGTCGGCGGCGGGCGGCGGCGGCGGCGTGGGGAAGGTGGCGGAGTCACCTAGTGCAG,9040 fluorescence intensity (a.u.)
9,GCTCGGGCATCCTTTTTAAGGGCTCGGGGCGGCGGAATCACGGAGTCACCTAGTGCAG,8290 fluorescence intensity (a.u.)
10,TTGTTAATGCTAATTTTATCAACATGTGCTTTTCTTTTTACGGAGTCACCTAGTGCAG,9500 fluorescence intensity (a.u.)
11,GCGGGATGGGGAGGCGGCGCCGCGAGGAGGAGGGGATGGGCGGAGTCACCTAGTGCAG,11900 fluorescence intensity (a.u.)
12,GCGCCGACTGCCCGTCCGCCCCGTTGCTGCTGTGCGCACTCGGAGTCACCTAGTGCAG,8290 fluorescence intensity (a.u.)
13,GCATTCGTTTCAGGCTGTTCCCAACCTCTCTCCCTTGTTTCGGAGTCACCTAGTGCAG,12000 fluorescence intensity (a.u.)
14,TTTTTGTCTTATTGTTTTGTTTATTTTATTTCAGTTTATTCGGAGTCACCTAGTGCAG,9760 fluorescence intensity (a.u.)
15,CCGGTCCTTCACCCACTTCAGCTTCACGTTCACCAGCGTCCGGAGTCACCTAGTGCAG,10200 fluorescence intensity (a.u.)
16,TCTCTCTCTCTCCTTCGGCTCATTCGTCACTGTTCCACCGCGGAGTCACCTAGTGCAG,11300 fluorescence intensity (a.u.)
17,CTGGCGAGCAGAGCAGGGGAGGGGAGGGGAGGGGATCCTGCGGAGTCACCTAGTGCAG,15800 fluorescence intensity (a.u.)
18,CGCCGCCTCCGCTCCACTCTCCTCGCCGTCGCCGGTCCTCCGGAGTCACCTAGTGCAG,11500 fluorescence intensity (a.u.)
19,ATGGCAACGACCCAGTTCTGTCCGAGTAGGACTCCTTCCACGGAGTCACCTAGTGCAG,8310 fluorescence intensity (a.u.)
20,ATCTTCGGTGTACTATTGGGTCATGATTTGACCCATCTAACGGAGTCACCTAGTGCAG,24900 fluorescence intensity (a.u.)
21,GTTCTCTTTTTTGTTTGTCTTTCCTAGTGCAATATGTTTCCGGAGTCACCTAGTGCAG,10700 fluorescence intensity (a.u.)

# Reference: article PMC7819943, “Rice protein-binding microarrays: a tool to detect cis-acting elements near promoter regions in rice”
